The results in this text go back to PubChem BioAssay AID2315 (National Center for Advancing Translational Sciences (NCATS), 2010).

SMILES strings stand for the structures. Among all 290,000 compounds or so, about 27,000 (9.3%) were called active. This is one part of a sample in which actives are shown more often than they occur. Rule as the data show it: active = inhibition mostly above about 28% (no sharp cut-off); inactive = mostly below about 43%.

The term inhibition denotes the relative decrease from the control value, in per cent.

The test can be described thus: A qHTS for Small Molecule Inhibitors of Shiga Toxin. Also: 0% is about no effect. As to conditions: Vero cells, Shiga toxin protein synthesis inhibition reporter; at 38.7 µM, active compounds read high. A general note: Quantitative high-throughput screening tests each substance at several concentrations.
For the compound `O=C(c1ccc(Oc2ccc(Cl)cc2)c([N+](=O)[O-])c1)N1CCCC1`, the inhibition is -5.51% (inactive).
With `O=C(NCC(=O)N1CCN(c2ccccc2F)CC1)c1cccs1`, the inhibition was 26.2% (inactive).
In the case of `COc1cccc(NC(=O)Cn2c3ccc(F)cc3c3nc4n(c(=O)c32)CCS4)c1` it was -1.58% (inactive); in that of `O=C(Nc1cccc(-c2cscn2)c1)C1CCN(Cc2ccsc2)CC1`, -4.07% (inactive); in that of `O=C(NCc1cccnc1)C12CC3CC(CC(C3)C1)C2`, 11.5% (inactive).
With `CCCCCc1ccc(-c2ccc(C(=O)O)cc2)nc1` the figure was 71.9% (active); with `ONC(=Nc1ccccc1)c1ccccc1Cl`, -18.8% (inactive); with `Cc1ccccc1CNC(=O)CCC(=O)N1Cc2ccccc2Oc2ncccc21`, 13.6% (inactive).
In the case of `CN(C)c1ccc(C(CC(=O)O)C(=O)O)cc1` (stereo not given) it was 73.8% (active).
In the case of `Nc1nnc(SCn2nnc3ccccc3c2=O)s1`, the inhibition is 46.5% (active).
In the case of `CCc1ccc(S(=O)(=O)N/N=C\c2ccc([N+](=O)[O-])o2)cc1`, the inhibition is 9.6% (inactive).
As for `COc1ccc(NC(=O)c2ccc(OC)cc2)cc1`, the inhibition was 105% (active).
As to `CC(C)CNC(=S)Nc1ccc(F)cc1`, the inhibition is 13.2% (inactive).
With `Cc1c(C=O)c2ccccc2n1CCOc1ccccc1`, the inhibition was 31.9% (inactive).
With `CC(C)(C)OC(=O)N1CCC(C(=O)NNC(=O)c2ccc(Cl)cc2Cl)CC1` the figure was 5.93% (inactive).
For `Cc1ccc(-c2nc3ccccc3[nH]2)cc1N`, the inhibition is 106% (active).
With `Fc1ccc(-c2csc(-c3ccc(C4SCCS4)cc3)n2)cc1F`, the inhibition is -3.43% (inactive).
Turning to `COc1cccc(CNCc2ccc3c(c2)OCO3)c1`, the inhibition was -0.994% (inactive).
With `COc1ccc(O)c(/C=N/N=C/c2cccc([N+](=O)[O-])c2)c1`, the inhibition is 1.13% (inactive).
Regarding `c1n[nH]c(NCc2ccc3c(c2)OCO3)n1`, the inhibition is -23.7% (inactive).
With `Cc1nc(-c2ccccc2)sc1-c1nnc(C2CC2)o1` the figure was 87.2% (active).
With `CCNC(=S)NNC(=O)Cc1ccccc1`, the inhibition is -8.55% (inactive).
As to `Cc1ccc(CNC(=O)CCC(=O)N2CC(C)Sc3ccccc32)cc1` (stereo not given), the inhibition is 10.9% (inactive).
For the compound `COc1ccc(OCCCCN2CCC(C)CC2)cc1`, the inhibition is -6% (inactive).
As for `COc1ccc(C2=NN(c3nc4ccccc4s3)C(=O)C2)cc1`, the inhibition was 72.3% (active).
With `CSc1ccc(/C=N\NC(=O)CC(=O)NC(C)C)cc1` the figure was 14.5% (inactive); with `Cc1cc(C)n(-c2ccc(NC(=O)C3CCCCN3C(=O)c3cccs3)cc2)n1` (stereo not given), 11% (inactive).
As for `CC(=O)c1ccc(NC(=O)Cn2c(=O)oc3ccccc32)cc1`, the inhibition was -3.29% (inactive).
In the case of `CCOc1ccccc1N1C(=O)CC(Sc2nccc(C)n2)C1=O` (stereo not given), the inhibition was 10.8% (inactive).
As to `O=C(CCc1ccccc1)NNC(=O)c1ccc(Br)cc1`, the inhibition was 34.5% (inactive).
In the case of `COc1ccc(CN2CCC(n3nccc3NC(=O)CCCc3ccccc3)CC2)cc1C`, the inhibition is -2.11% (inactive).
Regarding `Cc1cc(Br)ccc1NC(=S)NC1CCCC1`, the inhibition is 35.4% (inactive).
Consider `Cc1ccc(NC(=O)CN2CCc3ccccc3C2)cc1C`, for which the inhibition was 17% (inactive).
`O=C(COc1ccc(Cl)cc1)NCCC1=CCCCC1`: the inhibition is 19.6% (inactive).
With `CCCc1cc(-c2nc(-c3ccc(C)cc3)cs2)ccn1` the figure was 68% (active).
Regarding `C=C(C)C(=O)Nc1cccc(C(C)=O)c1`, the inhibition was -10.8% (inactive).
As for `COc1ccc(S(=O)(=O)Nc2cccc3cccnc23)c(N)c1`, the inhibition is -26.8% (inactive).
On to `CN(CC(=O)Nc1ccc(N2CCOCC2)cc1)CC(=O)Nc1ccccc1[N+](=O)[O-]`, for which the inhibition was -10.3% (inactive).
`O=C(Nc1ccccc1N1CCOCC1)c1csc2c1CCCC2`: the inhibition was 11.3% (inactive).
Take `CC(=O)Nc1ccccc1OC(C)C(=O)N1CCC(C)CC1` (stereo not given): the inhibition was -7.84% (inactive).
For `COc1cc(/C=C/C(=O)O)cc(S(=O)(=O)Nc2ccccc2C(=O)NCCc2ccccc2)c1OC`, the inhibition is 55.3% (inactive).
`CCOc1ccc(NC(=O)Nc2ccc(N(C)C(C)=O)cc2)cc1`: the inhibition is 73.9% (active).
In the case of `CCN(CC)C(=O)C(=O)Nc1cccc(Br)c1` it was 106% (active); in that of `COc1ccc(-c2nnc(SCc3cccnc3)o2)cc1`, 48.5% (active); in that of `CC1(C)C2CC=C(/C=N/NC(=O)c3ccc(Cl)cc3)C1C2` (stereo not given), 30.5% (inactive).
With `CN(CCc1ccccn1)C1CCCN(S(=O)(=O)c2ccccc2Cl)C1` (stereo not given) the figure was -6.64% (inactive); with `CC(=O)Nc1cccc([N+](=O)[O-])c1`, 17.7% (inactive).
Regarding `Cc1nn(CC(=O)Nc2ccc3c(c2)OCO3)c(C)c1[N+](=O)[O-]`, the inhibition is -8.73% (inactive).
Take `CCOC(=O)c1cc2cc(C)ccc2[nH]1`: the inhibition was 168% (active).
With `CCC(=O)Nc1nnc(S(=O)(=O)N2CCCc3ccccc32)s1`, the inhibition is -3.3% (inactive).
With `CN(C)Cc1c(C(=O)N/N=C/c2ccccc2OCc2ccc(F)cc2)nnn1-c1nonc1N`, the inhibition was -7.12% (inactive).
For the compound `CCOc1ccc(CCNC(=O)CCc2nnc3ccc(N4CCCC4)nn23)cc1OCC`, the inhibition is -2.23% (inactive).
Turning to `CCOC(=O)[C@@H]1[C@H]2COc3cc(OC)ccc3[C@@H]2N2C(=O)N(c3cccc(C)c3)C(=O)[C@@]12C`, the inhibition is -1.2% (inactive).
As to `CCCC(=O)Nc1cccc(-c2cn3ccsc3n2)c1`, the inhibition was 22.4% (inactive).
Take `COC(c1ccccc1)(c1ccccc1)C(Oc1nc(C)cc(C)n1)C(=O)O` (stereo not given): the inhibition is -2.84% (inactive).
In the case of `CCCCCCn1cc(C(=O)O)c(=O)c2cc(F)c(N3CCCCC3)cc21` it was 33.7% (inactive); in that of `COc1ccc(Cl)cc1NC(=O)c1cccc(N2C(=O)C3CC=CCC3C2=O)c1` (stereo not given), -4.45% (inactive).
On to `Cc1cccc(NC(=O)c2sc3nc(N4CCOCC4)c4c(c3c2N)CCCC4)c1`, for which the inhibition was 30.8% (inactive).
Regarding `CN(CCN1CCOCC1)Cc1nc(-c2ccc3c(c2)OCO3)no1`, the inhibition is 13.4% (inactive).
On to `COc1ccc(N(C(=O)c2snc(C(N)=O)c2N)C(C(=O)NC2CCCC2)c2ccco2)cc1OC` (stereo not given), for which the inhibition was 10.1% (inactive).
For the compound `O=C(CSc1nnc(-c2ccco2)n1Cc1ccccc1)NC(=O)NCc1ccco1`, the inhibition is 10.4% (inactive).
Take `N#Cc1c(-c2ccccc2)cc(-c2ccccc2)nc1SCC(=O)O`: the inhibition is -7.81% (inactive).
With `C[C@H](NC(=O)c1nc[nH]c1C(=O)NCC(=O)OC(C)(C)C)C(=O)OCc1ccccc1`, the inhibition was -5.08% (inactive).
In the case of `CN(C(=O)c1ccccn1)c1nnc(-c2ccccn2)s1`, the inhibition was 115% (active).
With `Cn1nnc(NC(=S)NC(=O)c2ccccc2)n1`, the inhibition is 64.6% (active).
In the case of `CCOc1ccc(N(C(=O)c2snc(C(N)=O)c2N)C(C(=O)NCC2CCCO2)c2c[nH]c3ccccc23)cc1` (stereo not given), the inhibition is -13.1% (inactive).
For `COc1ccc(NC(=O)N2CCCC(C(=O)Nc3ccccc3OC)C2)cc1` (stereo not given), the inhibition was -5.66% (inactive).
In the case of `O=C(Oc1cccc(C(=S)N2CCOCC2)c1)c1cccc(Cl)c1` it was -28.3% (inactive).
For the compound `COc1cc(CNCc2ccc3c(c2)OCO3)c([N+](=O)[O-])cc1OC`, the inhibition was 16.9% (inactive).
As for `CCOC(OCC)c1ccc(/C=C\c2nccc(N)n2)cc1`, the inhibition is 62.4% (active).
Turning to `COc1cccc(NC(=O)CN2CCN(CC(=O)Nc3ccccc3Cl)CC2)c1`, the inhibition is -8.02% (inactive).
With `Cc1nn(CC(=O)NCC2CCCO2)c(=O)c2cc3ccccc3n12` (stereo not given) the figure was 1.03% (inactive); with `COc1cc2c(cc1OC)C(C(=O)Nc1cc(C)c(OC)c(C)c1)CC(=O)N2` (stereo not given), 7.56% (inactive); with `CCOC(=O)N1CCN(Cc2nc3cc(NC(C)=O)ccc3n2C)CC1`, -4.25% (inactive).
On to `CCOC(=O)Cc1csc(SCC(=O)NC(C)C23CC4CC(CC(C4)C2)C3)n1` (stereo not given), for which the inhibition was 3.03% (inactive).
In the case of `COc1c(O)c2c(=O)cc(OC)c3c4c(OC)cc(=O)c5c(O)c(OC)c6c(c(c1C[C@@](C)(O)[C@H]6C(C)=O)c23)c54` it was 10.8% (inactive).
In the case of `O=C(NN=C1CCC(=NNC(=O)c2cccnc2)CC1)c1cccnc1`, the inhibition is 45.2% (inactive).
On to `O=C(Nc1ncc2c(n1)CC(c1ccco1)CC2=O)c1ccc(Cl)cc1` (stereo not given), for which the inhibition is 1.6% (inactive).
With `O=C(Nc1cccnc1)c1cccc(S(=O)(=O)N2CCCC2)c1` the figure was 23.2% (inactive); with `CCOC(=O)CSc1nnc(-c2ccco2)n1C`, -1.54% (inactive); with `Cc1ccccc1NC(=O)Cn1cc(C(=O)C2CC2)c2ccccc21`, 14.9% (inactive).
`COc1ccc(NC(=O)CCN2C(=O)/C(=C/c3ccc4c(c3)OCO4)SC2=S)cc1`: the inhibition is -2.97% (inactive).
Consider `Cc1nc(-c2ccc([N+](=O)[O-])cc2)c(-c2ccccc2)o1`, for which the inhibition was -2.19% (inactive).
Regarding `Cc1ccc(S(=O)(=O)N2CCC(Oc3ccc(-n4cnnn4)cc3)CC2)cc1`, the inhibition is 1.93% (inactive).
`CC(=O)NCCC(=O)Nc1cc(S(=O)(=O)N2CCCCC2)ccc1Oc1cccc(C)c1`: the inhibition was -10.6% (inactive).
Take `Cc1ccc(NC(=O)c2sc3nc(N)c(C#N)cc3c2N)cc1`: the inhibition is 63.4% (active).
With `COc1ccc(-c2noc(CNC(=O)C(C)Oc3ccccc3)n2)cc1` (stereo not given) the figure was 11.6% (inactive); with `CC(=O)c1ccc(N2CCN(C(=O)CCc3ccccc3)CC2)cc1`, 14.3% (inactive).
With `CCC(CC)c1nnc(NC(=O)/C=C/c2ccco2)s1`, the inhibition was 20% (inactive).
Take `COc1ccc(CNC(=O)c2nnn(CC(=O)Nc3cc(C)cc(C)c3)c2N)cc1`: the inhibition was -9.11% (inactive).
Turning to `Cc1cccc(NC(=O)C(C)SCc2ccccc2)c1` (stereo not given), the inhibition was 30.2% (inactive).
For `CCC1(CC)NC(=O)N(Cc2nc3ccccc3s2)C1=O`, the inhibition was 26.9% (active).
As to `Cn1c(SCC(=O)N2CCCC2)nnc1-c1cccs1`, the inhibition is 19.8% (inactive).
Consider `C/C(=N\NC(=O)c1ccc2ccccc2c1)c1cccnc1`, for which the inhibition was 43.1% (inactive).
Consider `COCn1c(COc2ccccc2)nc2ccccc21`, for which the inhibition is 13.8% (active).
